Measured values reported in PubChem BioAssay AID489025 (Southern Research Specialized Biocontainment Screening …, 2010).
The campaign covered roughly 2,300 compounds. About 790 (34%) were called active. No rule for the calls is given here. This is one part of the list. Entries that show only a call come without a potency. Potency and affinity values are given separately.

Assay: THP-1 cell cytotoxicity, dose response, cytotoxicity control for non-replicating M. tuberculosis project (AID 489025)
Details: THP-1 cell viability; series mostly up to 40 µM

Row | SMILES | outcome
1 | CC1(C)CC(=O)C=C(Nc2ccccc2N)C1 | inactive
2 | Nc1ccccc1Nc1ccccc1 | inactive
3 | CSCCOC(=O)COc1ccc(/C=N/NC(=O)c2c(Cl)cnn2C)cc1 | inactive
4 | CCOC(=O)CC(NS(=O)(=O)Cc1ccccc1)c1ccc(C)cc1 (stereo not given) | inactive
5 | CCCCC1CCC(C(=O)Nc2ccc(S(=O)(=O)Nc3nccs3)cc2)CC1 (stereo not given) | inactive
6 | COC(=O)COc1ccc(S(=O)(=O)N2CCCCCC2)cc1 | inactive
7 | CC1(C)Oc2ccc(NC(=O)C3COc4ccccc4O3)cc2O1 (stereo not given) | inactive
8 | CCc1nnc(NC(=O)c2cc3ccccc3oc2=O)s1 | inactive
9 | CC(C)(C)NC(=O)c1ccc(NC(=O)c2ccccc2-c2ccccc2C(=O)O)cc1 | inactive
10 | COC(=O)COc1ccc2c(=O)c(-c3ccccc3OC)coc2c1 | inactive
11 | O=C(COC(=O)c1cc2ccccc2oc1=O)Nc1ccc(F)cc1F | inactive
12 | O=C(CCSc1ccc(Cl)cc1)NC1CCCC1 | inactive
13 | CCc1ccc(NC(=O)COc2ccc3c(c2)OCO3)cc1 | inactive
14 | COc1ccc(C(=O)COC(=O)CCC(=O)c2cccs2)cc1 | inactive
15 | Cc1nc(C(=O)Nc2ccccc2)sc1C(=O)Nc1ccccc1 | inactive
16 | CC1=CC2=NC(=O)/C(=C\c3ccc(OC(=O)c4ccco4)cc3)C(=N)N2O1 | inactive
17 | CCOC(=O)c1ccc(COC(=O)c2cc3ccccc3oc2=O)o1 | inactive
18 | COc1cccc(OCC(=O)NNC(=O)C(=O)Nc2cccc(C)c2)c1 | inactive
19 | Cc1cccc(OCC(=O)NNC(=O)c2cc3ccccc3oc2=O)c1 | inactive
20 | O=c1oc(-c2ccccc2[N+](=O)[O-])nc2ccccc12 | inactive
21 | O=C(NC1=NCCS1)c1ccc(-c2ccc(Cl)cc2)o1 | inactive
22 | CCOc1ccc(C(=O)Nc2ccc(N3CCN(C)CC3)cc2)cc1Br | inactive
23 | NC(=O)c1ccc(-c2ccc(Br)cc2)o1 | inactive
24 | O=C(NNC(=O)c1ccccc1F)c1ccc(-c2ccc(Cl)cc2)o1 | inactive

Row | SMILES | outcome
25 | CC(=O)N1CCN(c2cc3c(cc2F)c(=O)c(C(=O)O)cn3C2CC2)CC1 | inactive
26 | CCCCn1c(O)c(/C=C2/C=CC=N2)c(=O)[nH]c1=O | inactive
27 | COC(=O)C(O)(c1ccc(NC(=S)NC(=O)c2ccccc2)cc1)C(F)(F)F (stereo not given) | inactive
28 | CCOC(=O)CCSc1n[nH]c(=S)s1 | inactive
29 | COC(=O)CN(C#N)c1nc(N(C)C)nc(N(C)C)n1 | inactive
30 | Cc1ccc2nc3c(c(N)c2c1)CCN3c1ccccc1 | inactive
31 | O=C(c1cc([N+](=O)[O-])cc([N+](=O)[O-])c1)N(Cc1nnc(-c2ccccc2Cl)o1)C1CC1 | inactive
32 | O=C(COc1ccc2ccccc2c1)N/N=C/c1ccccn1 | inactive
33 | O=C(COc1ccccc1)Nc1ccc(F)cc1 | inactive
34 | CCn1cc(/C=N\NC(=O)c2ccc(F)cc2)cn1 | inactive
35 | COc1ccc(C(=O)Nc2ccccc2C(=O)N/N=C/c2ccco2)cc1 | inactive
36 | COc1ccc(C2=NC(=O)/C(=C\c3cc(OC)c(OC)c(OC)c3)O2)cc1 | inactive
37 | CSc1nnc(Cc2ccc3c(c2)OCO3)o1 | inactive
38 | Oc1ccccc1-c1nnc(COc2ccccc2)o1 | inactive
39 | Cc1ccc(-c2nnc(-c3ccccc3)o2)cc1 | inactive
40 | Cc1cc(C)cc(NC(=O)CCc2ccc(C)o2)c1 | inactive
41 | Cn1c(=O)c(Oc2ccc(F)cc2)c(O)c2ccccc21 | inactive
42 | Nc1nnc(SCCCC(=O)c2ccc(Br)cc2)s1 | inactive
43 | CC(C)(C)c1cc(CN2CCC(O)CC2)cc(C(C)(C)C)c1O | inactive
44 | Cc1cc(C(=O)NNc2cc(Cl)ccc2Cl)no1 | inactive
45 | Cc1ccc(SCCC(=O)OCC(=O)NCC2CCCCC2)cc1 | inactive
46 | Cc1ccccc1OCCC(=O)OCC(=O)NNC(=O)c1cccs1 | inactive
47 | O=C(N/N=C/c1cccc2nccnc12)c1ccncc1 | inactive
48 | O=C(NNc1ccc([N+](=O)[O-])cc1)C1CC1c1ccccc1 (stereo not given) | inactive

Row | SMILES | outcome
49 | COc1cc(/C=N/NC(=O)c2ccncc2)ccc1OC(=O)c1cccc(F)c1 | inactive
50 | Cc1ccc(NC(=O)C2CC2c2ccccc2)cc1 (stereo not given) | inactive
51 | O=C(COC(=O)c1ccc(Br)o1)NC1CCCCC1 | inactive
52 | O=C(N/N=C/C=C/c1cccc([N+](=O)[O-])c1)c1ccncc1 | inactive
53 | COc1cccc(OCCNC(=O)c2cc([N+](=O)[O-])cc([N+](=O)[O-])c2)c1 | inactive
54 | CC(/C=C/c1cccc([N+](=O)[O-])c1)=N\NC(=O)c1ccncc1 | inactive
55 | Cc1ccc(CSCCNC(=O)c2cccc([N+](=O)[O-])c2)cc1 | inactive
56 | O=C(N/N=C/c1ccccn1)c1cccc([N+](=O)[O-])c1 | inactive
57 | FC(F)(F)c1ccc(-c2nnc(-c3cccnc3)o2)cc1 | inactive
58 | CC1CCCN(CCSc2ccc(Cl)cc2)C1 (stereo not given) | inactive
59 | CCC(C)(C)c1ccc(OCC(=O)Nc2ccncc2)cc1 | inactive
60 | COc1ccc(-n2c3c(cc(C(=O)NNc4ccccc4)c2=O)C(=O)CC(C)(C)C3)cc1 | inactive
61 | Cc1cccc(NC(=O)COC(=O)CCc2c[nH]c3ccccc23)c1 | inactive
62 | Cc1ccc(C(C)C)c(OCC(=O)OCc2c(C)noc2C)c1 | inactive
63 | CCOC(=O)COc1ccc(C(=O)Nc2cccc(Cl)c2C)cc1 | inactive
64 | c1ccc(-c2nnc(SCc3nnc(-c4cccs4)o3)o2)cc1 | inactive
65 | CCOC(=O)Cc1nc2cc(Cl)ccc2o1 | inactive
66 | O=C1c2ccccc2CC1Sc1nnc(-c2ccncc2)o1 (stereo not given) | inactive
67 | CCCCCCOc1ccc(N2C(=O)CC(N3CCN(C(=O)c4ccco4)CC3)C2=O)cc1 (stereo not given) | inactive
68 | CC(/C=C/c1ccc2c(c1)OCO2)=N/NC(=O)C1COc2ccccc2O1 (stereo not given) | inactive
69 | CC(C)NC(=O)C1COc2ccccc2O1 (stereo not given) | inactive
70 | COc1ccc(NC(=O)C2COc3ccccc3O2)cc1 (stereo not given) | inactive
71 | O=C(Nc1cccc(Cl)c1)C1COc2ccccc2O1 (stereo not given) | inactive
72 | O=C(Nc1cccc([N+](=O)[O-])c1)C1COc2ccccc2O1 (stereo not given) | inactive

Row | SMILES | outcome
73 | O=C(Nc1ccc([N+](=O)[O-])cc1)C1COc2ccccc2O1 (stereo not given) | inactive
74 | Cc1ccccc1NC(=O)C1COc2ccccc2O1 (stereo not given) | inactive
75 | CC(C)(C)c1ccc2c(c1)OC(C(=O)N/N=C\c1ccccn1)CO2 (stereo not given) | inactive
76 | CN1CCC(O)(c2ccccc2)C(C(=O)c2ccccc2)C1 (stereo not given) | inactive
77 | COc1cccc(NC(=O)COC(=O)Cc2ccc(Br)cc2)c1 | inactive
78 | COc1ccc(OCCC(=O)OCC(=O)Nc2ccc(Br)cc2)cc1 | inactive
79 | Cn1ccsc1=NC(=O)c1ccccc1F | inactive
80 | Cc1ccccc1C(=O)NNc1ccc([N+](=O)[O-])cc1 | inactive
81 | CC(C)(C)Sc1ccc2nc3c(n2c1)CCCC3 | inactive
82 | COc1ccc(N=Cc2nc(-c3ccccc3)oc2OC(C)=O)cc1 | inactive
83 | CCCOc1ccc(N2C(=O)CC(N3CCCC(C(=O)N4CCCC4)C3)C2=O)cc1 (stereo not given) | inactive
84 | Cc1ccc(C2=NN(C)c3nc4ccccc4n3C2)cc1 | inactive
85 | COc1cccc(C(=O)OCC(=O)c2ccc(Br)s2)c1OC | inactive
86 | O=C(COC(=O)c1ccccc1)NC12CC3CC(CC(C3)C1)C2 | inactive
87 | C=CCN1C(=O)C2(NNc3ccccc3O2)c2ccccc21 (stereo not given) | inactive
88 | O=C(NCCC1=CCCCC1)c1coc(=O)c(Br)c1 | inactive
89 | COc1ccc(C2=Nc3ccccc3OC2)cc1 | inactive
90 | Cc1ccc(N2C(=O)CC(Sc3nccc(C)n3)C2=O)cc1 (stereo not given) | inactive
91 | COc1ccc(C(=O)OCn2nnc3ccccc3c2=O)cc1[N+](=O)[O-] | inactive
92 | COC(=O)c1ccc(Cn2cc(C(F)(F)F)cc([N+](=O)[O-])c2=O)cc1 | inactive
93 | Cc1cccc(C)c1NC(=O)COC(=O)CCc1c[nH]c2ccccc12 | inactive
94 | C=C[C@]1(C)C=C2CCC3[C@](C)(CCC[C@@]3(C)C(=O)O)C2CC1 (stereo not given in full) | inactive
95 | Cc1nnc(C)n1/N=C/c1cc(Br)cc(Br)c1O | inactive
96 | Oc1c(Br)cc(Br)cc1/C=N/c1nccs1 | inactive

Row | SMILES | outcome
97 | Cc1ccc(-c2nnc(SCC#CCOC(=O)c3ccco3)o2)cc1 | inactive
98 | CCOC(=O)COc1ccc2c(c1)c(C(=O)OCC)c(C)n2CC | inactive
99 | O=C(COc1ccc(Cl)cc1)NNC(=O)c1ccccn1 | inactive
100 | COc1cccc(NC(=O)c2ccc(C(=O)c3ccccc3)o2)c1 | inactive
101 | COc1ccc(OCC(=O)NNC(=O)c2ccccn2)cc1 | inactive
102 | O=C(Nc1ncccc1O)c1ccc(Oc2ccccc2)cc1 | inactive
103 | O=C(Nc1ccccc1N1CCCC1)c1cccc(F)c1 | inactive
104 | COC(=O)c1ccc(OCC(=O)c2cccc(OC)c2)cc1 | inactive
105 | O=C(N/N=C/c1ccc[nH]1)c1cccnc1 | inactive
106 | CCc1ccc(NC(=O)C(=O)NNC(=O)COc2cccc(OC)c2)cc1 | inactive
107 | Brc1ccc(CSc2nnc(-c3ccco3)o2)cc1 | inactive
108 | COc1ccc([C@@]2(O)c3c(ccc(CC=C(C)C)c3O)NC(=O)[C@@H]2OC)cc1 | inactive
109 | CCCOC(=O)NC1CCS(=O)(=O)C1 (stereo not given) | inactive
110 | Cc1ccc(Sc2ccc(C=C3C(=O)N(C)C(=O)N(C)C3=O)o2)cc1 | inactive
111 | CCc1ccc(N2C(=O)CC(N3CCC(C(=O)OC)CC3)C2=O)cc1 (stereo not given) | inactive
112 | CCOC(=O)c1c(C)n(C)c2ccc(OC(C)C(=O)OC)cc12 (stereo not given) | inactive
113 | O=C(COc1c(Br)cc(Br)c2cccnc12)N1CCCCC1 | inactive
114 | COc1cc(NC(=O)N2CCOCC2)cc(OC)c1 | inactive
115 | O=C(CCN1CCOCC1)c1ccc(Cl)cc1 | inactive
116 | COc1cc(OC)cc(OC(=O)c2ccc3c(=O)n4c(nc3c2)CCC4)c1 | inactive
117 | Oc1ccc(F)c2cccnc12 | inactive
118 | COc1ccc(CN2CCC(C(=O)Nc3ccc(Oc4cccnc4)cc3)CC2)c(C)c1C | inactive
119 | COc1ccc(/C=N/NC(=O)c2ccncc2)cc1CN1CCOCC1 | inactive
120 | CCOC(=O)C1(CCc2ccccc2)CCN(Cc2ccccn2)CC1 | inactive
